Among the data in ChEMBL document CHEMBL4513137, “CO-ADD screening of University of Manchester (UK) compounds” are Inhibition values, retold here.

The subject of one assay is Staphylococcus aureus. The conditions noted are these: Concentration 32 ug.mL-1; ASSAY_TEST Inhibition of Bacterial Growth; detection method Absorption (OD600); MEDIA CAMHB; plate type 384well; NBS; CORNING #3640; time 18 hr.
The test system of a further assay is Escherichia coli. The conditions noted are these: Concentration 32 ug.mL-1; ASSAY_TEST Inhibition of Bacterial Growth; detection method Absorption (OD600); MEDIA CAMHB; plate type 384well; NBS; CORNING #3640; time 18 hr.

Measured potencies and affinities stand elsewhere.

A word on the Inhibition: it is the change of the read-out against control, counted positive when it falls.

With `COc1cc([N+](=O)[O-])ccc1-c1ccccc1Nc1ccccc1`, the Inhibition was 23.48% in the assay with Staphylococcus aureus and -2.88% with Escherichia coli.
For `N#Cc1ccc(-c2ccccc2Nc2ccccc2)cc1`, the Inhibition is 12.74% in the assay with Staphylococcus aureus and -6.88% in the assay with Escherichia coli.
For `O=[N+]([O-])c1ccc(-c2c(Nc3ccccc3)ccc3ccccc23)cc1`, in that order: 8.24% and -0.39%.
On the same counts, the results for `O=[N+]([O-])c1ccc(-c2ccccc2Nc2ccccc2)c(Cl)c1` are 13.69% and -8.34%.
For `O=[N+]([O-])c1ccc2c3ccccc3n(-c3ccccc3)c2c1`, the values for the Inhibition in the assay on Staphylococcus aureus and in the assay on Escherichia coli were 11.65% and -9.21%, respectively.
On to `O=[N+]([O-])c1ccc(-c2c(Nc3ccccc3)cccc2-c2ccccc2)cc1`, for which the results for the Inhibition in the assay with Staphylococcus aureus and in the assay on Escherichia coli were 23.01% and -0.69%, respectively.
In the case of `Cc1cc([N+](=O)[O-])ccc1-c1ccccc1N(C)c1ccccc1`, the Inhibition in the assay on Staphylococcus aureus is -10.68%; with Escherichia coli it was 0.54%.
Regarding `O=[N+]([O-])c1ccc(-c2ccccc2Nc2ccccc2Br)cc1`, the Inhibition in the assay on Staphylococcus aureus was 15.02%; in the assay on Escherichia coli, -1.08%.
On the same counts, the results for `COc1cccc(N(C)c2cccc(OC)c2-c2ccc([N+](=O)[O-])cc2C)c1` are 23.07% and 1.91%.
Turning to `O=[N+]([O-])c1ccc(-c2ccccc2Nc2ccccc2)cc1C(F)(F)F`, the Inhibition in the assay with Staphylococcus aureus is given as 23.3%; in the assay on Escherichia coli, 4.01%.
For the compound `Cc1cc(C)c(Nc2ccccc2-c2ccc([N+](=O)[O-])cc2)c(C)c1`, the Inhibition in the assay on Staphylococcus aureus is -5.17%; with Escherichia coli, 1.23%.
As to `O=[N+]([O-])c1cc(Cl)c(-c2ccccc2Nc2ccccc2)c(Cl)c1`, the Inhibition was 19.61% with Staphylococcus aureus and -7.56% with Escherichia coli.
Consider `CC(=O)c1ccc(-c2ccccc2Nc2ccccc2)cc1`, for which the Inhibition is 12.03% with Staphylococcus aureus and 6.5% in the assay with Escherichia coli.
Turning to `COc1cccc(Nc2ccccc2)c1-c1c(Cl)cc(Br)cc1Cl`, the values for the Inhibition in the assay with Staphylococcus aureus and in the assay with Escherichia coli were 19.63% and 4.62%, respectively.
Turning to `COc1cccc(Nc2ccccc2)c1-c1ccc([N+](=O)[O-])cc1`, the Inhibition is on record as 23.81% with Staphylococcus aureus and 7.82% in the assay on Escherichia coli.
`Cc1cccc(C)c1Nc1ccccc1-c1ccccc1[N+](=O)[O-]`: the values for the Inhibition with Staphylococcus aureus and with Escherichia coli were 57.09% and 4.01%, respectively.
On the same counts, the results for `O=[N+]([O-])c1ccc(-c2ccccc2Nc2ccccc2)cc1` are -5.74% and 3.34%.
On the same counts, the results for `CC[C@@H](Nc1ccccc1-c1c(Cl)cc(Br)cc1Cl)c1ccccc1` are 29.88% and 4.43%.
For `c1ccc(Nc2ccccc2-c2ncccn2)cc1`, in that order: 6.34% and 1.3%.
On to `O=[N+]([O-])c1ccc(-c2ccccc2N(Cc2ccccc2)c2ccccc2)cc1`, for which the results for the Inhibition in the assay on Staphylococcus aureus and in the assay on Escherichia coli were 20.79% and 4.24%, respectively.
As to `CN(c1ccccc1)c1ccccc1-c1ccc([N+](=O)[O-])cc1`, the results for the Inhibition in the assay on Staphylococcus aureus and in the assay with Escherichia coli were 9.33% and -0.45%, respectively.
On the same counts, the results for `O=[N+]([O-])c1ccc(-c2ccccc2Nc2ccccc2)cc1F` are 18.96% and 3.69%.
Regarding `O=[N+]([O-])c1ccc(-c2cccc3c2[nH]c2ccccc23)cc1`, the Inhibition in the assay on Staphylococcus aureus was determined as 21.52%; with Escherichia coli, 3.84%.
On the same counts, the results for `Clc1cc(Br)cc(Cl)c1-c1ccccc1Nc1ccccc1` are 22.27% and -3.79%.
As for `Cc1ccccc1Nc1ccccc1-c1ccc([N+](=O)[O-])cc1`, the Inhibition is reported as 21.4% in the assay with Staphylococcus aureus and -4.33% in the assay with Escherichia coli.
Consider `COc1ccc(Nc2ccccc2-c2ccc([N+](=O)[O-])cc2)cc1`, for which the Inhibition was 17.68% with Staphylococcus aureus and -1.45% in the assay with Escherichia coli.
On the same counts, the results for `COc1cc([N+](=O)[O-])ccc1-c1c(Nc2ccccc2)cccc1OC` are 27.31% and 7.58%.
